The values below come from ChEMBL document CHEMBL1961873, “Compounds: GSK PKIS; Assays: Nanosyn kinase panel” (2012).

In test [1] the target is T1, Ephrin type-B receptor 2 (Homo sapiens) (UniProt P29323).
T1 sequence (whole entry): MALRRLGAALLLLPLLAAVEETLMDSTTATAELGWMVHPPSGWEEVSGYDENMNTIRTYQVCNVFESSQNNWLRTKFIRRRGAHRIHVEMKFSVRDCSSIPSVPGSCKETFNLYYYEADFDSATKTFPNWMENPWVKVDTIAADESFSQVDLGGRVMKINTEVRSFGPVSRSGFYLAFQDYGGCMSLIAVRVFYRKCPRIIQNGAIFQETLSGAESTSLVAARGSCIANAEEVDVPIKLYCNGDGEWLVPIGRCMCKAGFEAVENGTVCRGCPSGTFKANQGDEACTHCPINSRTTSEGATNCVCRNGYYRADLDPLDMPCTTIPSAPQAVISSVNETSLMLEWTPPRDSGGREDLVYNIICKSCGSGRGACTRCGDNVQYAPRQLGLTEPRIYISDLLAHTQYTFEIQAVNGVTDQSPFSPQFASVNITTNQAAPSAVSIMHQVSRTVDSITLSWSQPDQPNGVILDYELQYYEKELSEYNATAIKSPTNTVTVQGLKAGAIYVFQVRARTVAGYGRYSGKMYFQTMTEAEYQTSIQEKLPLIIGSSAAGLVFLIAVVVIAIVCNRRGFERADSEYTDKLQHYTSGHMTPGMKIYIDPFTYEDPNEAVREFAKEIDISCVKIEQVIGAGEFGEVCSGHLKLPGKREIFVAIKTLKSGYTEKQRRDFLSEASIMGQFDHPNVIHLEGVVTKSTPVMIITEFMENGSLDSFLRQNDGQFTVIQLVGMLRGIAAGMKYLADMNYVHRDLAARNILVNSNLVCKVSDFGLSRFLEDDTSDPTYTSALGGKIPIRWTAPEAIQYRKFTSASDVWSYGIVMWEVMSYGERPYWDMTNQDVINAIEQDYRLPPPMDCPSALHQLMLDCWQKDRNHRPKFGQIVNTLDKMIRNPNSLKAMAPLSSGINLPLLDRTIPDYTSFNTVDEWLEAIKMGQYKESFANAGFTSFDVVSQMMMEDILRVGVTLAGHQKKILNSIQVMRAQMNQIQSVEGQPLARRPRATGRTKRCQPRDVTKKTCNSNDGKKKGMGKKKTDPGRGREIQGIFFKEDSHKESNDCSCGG
As to conditions: at 1 µM.

Test [2] deals with T2, Ephrin type-B receptor 3 (Homo sapiens) (UniProt P54753).
T2 sequence (whole entry): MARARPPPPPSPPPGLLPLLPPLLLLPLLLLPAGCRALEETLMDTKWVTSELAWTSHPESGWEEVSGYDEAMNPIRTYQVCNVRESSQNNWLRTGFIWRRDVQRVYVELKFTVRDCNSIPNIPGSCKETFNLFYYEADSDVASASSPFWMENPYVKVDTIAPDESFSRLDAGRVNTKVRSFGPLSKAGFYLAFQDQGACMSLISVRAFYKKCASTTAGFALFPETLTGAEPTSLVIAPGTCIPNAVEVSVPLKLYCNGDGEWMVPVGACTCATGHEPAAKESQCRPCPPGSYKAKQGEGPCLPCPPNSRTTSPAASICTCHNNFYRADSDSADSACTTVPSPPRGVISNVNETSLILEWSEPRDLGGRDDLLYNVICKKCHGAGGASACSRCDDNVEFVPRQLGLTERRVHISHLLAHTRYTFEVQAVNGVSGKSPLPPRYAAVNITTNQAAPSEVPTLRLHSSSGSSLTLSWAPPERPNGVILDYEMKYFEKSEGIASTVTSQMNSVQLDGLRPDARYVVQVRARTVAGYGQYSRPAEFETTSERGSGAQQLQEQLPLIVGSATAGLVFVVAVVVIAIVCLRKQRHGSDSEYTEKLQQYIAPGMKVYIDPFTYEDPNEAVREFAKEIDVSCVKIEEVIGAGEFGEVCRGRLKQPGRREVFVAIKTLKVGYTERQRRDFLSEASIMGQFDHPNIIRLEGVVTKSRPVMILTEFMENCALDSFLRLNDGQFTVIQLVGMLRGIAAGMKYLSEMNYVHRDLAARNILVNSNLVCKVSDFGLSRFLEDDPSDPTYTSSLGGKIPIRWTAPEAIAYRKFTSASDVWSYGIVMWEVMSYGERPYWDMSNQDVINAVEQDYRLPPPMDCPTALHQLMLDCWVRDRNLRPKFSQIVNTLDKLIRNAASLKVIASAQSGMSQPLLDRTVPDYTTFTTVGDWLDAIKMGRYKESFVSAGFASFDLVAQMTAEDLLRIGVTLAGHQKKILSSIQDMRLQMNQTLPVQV
The settings on record: at 0.1 µM.

The target in test [3] is T2, Ephrin type-B receptor 3 (Homo sapiens). As to conditions: at 1 µM.
The target in test [4] is T3, Ephrin type-B receptor 4 (Homo sapiens) (UniProt P54760).
T3 sequence (whole entry): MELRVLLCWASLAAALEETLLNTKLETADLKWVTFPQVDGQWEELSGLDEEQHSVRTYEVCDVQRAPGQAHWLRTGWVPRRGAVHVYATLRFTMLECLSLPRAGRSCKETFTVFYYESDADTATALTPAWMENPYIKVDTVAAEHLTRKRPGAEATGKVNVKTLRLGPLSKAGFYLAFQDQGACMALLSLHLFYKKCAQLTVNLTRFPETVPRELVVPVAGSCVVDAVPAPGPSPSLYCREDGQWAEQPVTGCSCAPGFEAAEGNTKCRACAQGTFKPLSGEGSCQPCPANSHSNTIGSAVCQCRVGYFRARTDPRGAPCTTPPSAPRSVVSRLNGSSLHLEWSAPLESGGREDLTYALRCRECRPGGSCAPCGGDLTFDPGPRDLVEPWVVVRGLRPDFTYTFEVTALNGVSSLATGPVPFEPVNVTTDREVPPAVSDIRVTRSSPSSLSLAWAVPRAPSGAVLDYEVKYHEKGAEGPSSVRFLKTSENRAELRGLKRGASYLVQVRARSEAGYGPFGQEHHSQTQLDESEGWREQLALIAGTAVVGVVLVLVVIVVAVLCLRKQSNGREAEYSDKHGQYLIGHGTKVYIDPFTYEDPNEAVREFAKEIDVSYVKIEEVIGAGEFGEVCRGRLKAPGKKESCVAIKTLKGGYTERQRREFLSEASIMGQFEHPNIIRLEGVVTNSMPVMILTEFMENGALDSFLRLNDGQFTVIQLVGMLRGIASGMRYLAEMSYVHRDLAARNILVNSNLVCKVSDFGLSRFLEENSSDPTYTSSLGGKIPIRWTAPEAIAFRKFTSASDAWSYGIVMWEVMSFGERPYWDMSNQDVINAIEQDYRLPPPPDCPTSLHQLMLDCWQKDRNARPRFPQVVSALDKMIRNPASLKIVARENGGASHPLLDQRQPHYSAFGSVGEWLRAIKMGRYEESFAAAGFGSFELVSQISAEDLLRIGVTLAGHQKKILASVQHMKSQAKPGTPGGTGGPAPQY
The settings on record: at 0.1 µM.

Test [5] has as its target T3, Ephrin type-B receptor 4 (Homo sapiens). The settings on record: at 1 µM.
The target of test [6] is Receptor tyrosine-protein kinase erbB-2 (Homo sapiens) (UniProt P04626). As to conditions: at 0.1 µM.
The target is the same in test [7]. As to conditions: at 1 µM.
Test [8] has as its target Receptor tyrosine-protein kinase erbB-4 (Homo sapiens) (UniProt Q15303). As to conditions: at 0.1 µM.
For test [9] the target is unchanged. As to conditions: at 1 µM.
The target in test [10] is Tyrosine-protein kinase Fer (Homo sapiens) (UniProt P16591). The settings on record: at 0.1 µM.
For test [11] the target is unchanged. The settings on record: at 1 µM.
Test [12] has as its target Tyrosine-protein kinase Fes/Fps (Homo sapiens) (UniProt P07332). The settings on record: at 0.1 µM.
For test [13] the target is unchanged. As to conditions: at 1 µM.
In test [14] the target is Fibroblast growth factor receptor 1 (Homo sapiens) (UniProt P11362). The settings on record: at 0.1 µM.
Fibroblast growth factor receptor 1 (Homo sapiens), sequence (P11362 22-822 limits assumed): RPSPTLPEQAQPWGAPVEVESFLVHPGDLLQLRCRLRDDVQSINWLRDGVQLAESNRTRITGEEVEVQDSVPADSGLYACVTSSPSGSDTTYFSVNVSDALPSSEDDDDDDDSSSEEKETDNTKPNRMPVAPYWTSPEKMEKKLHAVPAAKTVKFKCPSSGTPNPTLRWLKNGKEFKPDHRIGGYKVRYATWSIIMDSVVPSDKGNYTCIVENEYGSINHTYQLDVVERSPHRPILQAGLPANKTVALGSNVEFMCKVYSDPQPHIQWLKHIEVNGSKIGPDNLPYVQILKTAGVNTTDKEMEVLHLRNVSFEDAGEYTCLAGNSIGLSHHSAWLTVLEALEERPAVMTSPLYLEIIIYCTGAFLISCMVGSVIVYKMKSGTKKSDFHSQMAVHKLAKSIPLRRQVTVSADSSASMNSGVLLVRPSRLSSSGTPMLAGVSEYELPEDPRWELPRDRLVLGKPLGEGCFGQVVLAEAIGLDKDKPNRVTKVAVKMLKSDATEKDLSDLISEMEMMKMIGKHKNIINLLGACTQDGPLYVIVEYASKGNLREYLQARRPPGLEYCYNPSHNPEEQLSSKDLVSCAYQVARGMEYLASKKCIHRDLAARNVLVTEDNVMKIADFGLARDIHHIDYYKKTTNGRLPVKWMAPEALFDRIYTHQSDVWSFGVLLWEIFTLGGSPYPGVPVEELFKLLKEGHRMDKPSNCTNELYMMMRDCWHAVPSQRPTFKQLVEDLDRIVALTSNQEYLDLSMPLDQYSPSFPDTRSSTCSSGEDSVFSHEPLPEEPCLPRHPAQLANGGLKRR
Test [15] has the same target. As to conditions: at 1 µM.
The target in test [16] is Fibroblast growth factor receptor 2 (Homo sapiens) (UniProt P21802). The settings on record: at 0.1 µM.
The target is the same in test [17]. The settings on record: at 1 µM.
Test [18] deals with Fibroblast growth factor receptor 3 (Homo sapiens) (UniProt P22607). As to conditions: at 0.1 µM.
Fibroblast growth factor receptor 3 (Homo sapiens), sequence (P22607 23-806 limits assumed): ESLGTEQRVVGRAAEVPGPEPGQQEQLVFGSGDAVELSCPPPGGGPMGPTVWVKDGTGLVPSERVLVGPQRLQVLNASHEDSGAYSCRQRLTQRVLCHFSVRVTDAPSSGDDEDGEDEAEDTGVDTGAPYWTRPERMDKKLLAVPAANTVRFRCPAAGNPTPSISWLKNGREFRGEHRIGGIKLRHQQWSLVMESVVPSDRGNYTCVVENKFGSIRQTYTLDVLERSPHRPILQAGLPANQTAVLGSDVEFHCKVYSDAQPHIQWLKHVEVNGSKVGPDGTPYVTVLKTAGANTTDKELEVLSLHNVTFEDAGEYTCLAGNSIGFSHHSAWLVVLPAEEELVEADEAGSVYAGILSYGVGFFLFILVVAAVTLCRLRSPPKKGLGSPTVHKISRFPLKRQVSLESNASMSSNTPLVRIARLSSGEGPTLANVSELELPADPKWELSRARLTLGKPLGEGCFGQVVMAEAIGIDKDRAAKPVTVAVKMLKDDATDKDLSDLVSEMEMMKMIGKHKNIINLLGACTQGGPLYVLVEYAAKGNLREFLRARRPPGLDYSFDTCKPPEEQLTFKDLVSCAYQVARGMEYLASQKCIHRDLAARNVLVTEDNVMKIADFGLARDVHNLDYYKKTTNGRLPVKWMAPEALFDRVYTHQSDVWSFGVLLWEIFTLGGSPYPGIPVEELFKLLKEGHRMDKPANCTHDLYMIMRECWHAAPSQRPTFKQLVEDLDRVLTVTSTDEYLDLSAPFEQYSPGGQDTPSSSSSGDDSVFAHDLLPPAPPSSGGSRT
Test [19] has the same target. The settings on record: at 1 µM.
Test [20] deals with Fibroblast growth factor receptor 4 (Homo sapiens) (UniProt P22455). The settings on record: at 0.1 µM.
Fibroblast growth factor receptor 4 (Homo sapiens), sequence (P22455 22-802 limits assumed): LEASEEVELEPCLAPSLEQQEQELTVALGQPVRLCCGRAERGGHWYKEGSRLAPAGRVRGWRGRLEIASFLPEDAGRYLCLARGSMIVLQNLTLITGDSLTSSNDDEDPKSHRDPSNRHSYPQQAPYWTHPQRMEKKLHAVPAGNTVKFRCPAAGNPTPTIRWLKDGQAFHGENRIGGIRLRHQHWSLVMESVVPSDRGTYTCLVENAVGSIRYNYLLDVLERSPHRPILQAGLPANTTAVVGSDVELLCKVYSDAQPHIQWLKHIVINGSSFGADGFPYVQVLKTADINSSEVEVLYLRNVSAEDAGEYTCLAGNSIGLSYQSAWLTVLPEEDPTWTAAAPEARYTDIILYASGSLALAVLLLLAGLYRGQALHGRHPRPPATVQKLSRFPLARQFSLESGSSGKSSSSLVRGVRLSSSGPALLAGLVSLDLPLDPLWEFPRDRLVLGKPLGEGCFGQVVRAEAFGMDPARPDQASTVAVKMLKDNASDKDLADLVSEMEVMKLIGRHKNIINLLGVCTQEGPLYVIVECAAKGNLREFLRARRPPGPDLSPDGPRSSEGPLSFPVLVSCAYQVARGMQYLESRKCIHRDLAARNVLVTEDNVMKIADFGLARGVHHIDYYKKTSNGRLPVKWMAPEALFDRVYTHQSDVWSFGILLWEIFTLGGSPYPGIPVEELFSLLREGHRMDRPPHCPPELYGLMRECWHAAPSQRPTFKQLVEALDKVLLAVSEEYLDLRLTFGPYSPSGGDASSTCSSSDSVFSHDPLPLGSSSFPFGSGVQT

Structures are written as SMILES.

Tyrosine-protein kinase Fes/Fps (Homo sapiens), sequence (P07332 whole entry): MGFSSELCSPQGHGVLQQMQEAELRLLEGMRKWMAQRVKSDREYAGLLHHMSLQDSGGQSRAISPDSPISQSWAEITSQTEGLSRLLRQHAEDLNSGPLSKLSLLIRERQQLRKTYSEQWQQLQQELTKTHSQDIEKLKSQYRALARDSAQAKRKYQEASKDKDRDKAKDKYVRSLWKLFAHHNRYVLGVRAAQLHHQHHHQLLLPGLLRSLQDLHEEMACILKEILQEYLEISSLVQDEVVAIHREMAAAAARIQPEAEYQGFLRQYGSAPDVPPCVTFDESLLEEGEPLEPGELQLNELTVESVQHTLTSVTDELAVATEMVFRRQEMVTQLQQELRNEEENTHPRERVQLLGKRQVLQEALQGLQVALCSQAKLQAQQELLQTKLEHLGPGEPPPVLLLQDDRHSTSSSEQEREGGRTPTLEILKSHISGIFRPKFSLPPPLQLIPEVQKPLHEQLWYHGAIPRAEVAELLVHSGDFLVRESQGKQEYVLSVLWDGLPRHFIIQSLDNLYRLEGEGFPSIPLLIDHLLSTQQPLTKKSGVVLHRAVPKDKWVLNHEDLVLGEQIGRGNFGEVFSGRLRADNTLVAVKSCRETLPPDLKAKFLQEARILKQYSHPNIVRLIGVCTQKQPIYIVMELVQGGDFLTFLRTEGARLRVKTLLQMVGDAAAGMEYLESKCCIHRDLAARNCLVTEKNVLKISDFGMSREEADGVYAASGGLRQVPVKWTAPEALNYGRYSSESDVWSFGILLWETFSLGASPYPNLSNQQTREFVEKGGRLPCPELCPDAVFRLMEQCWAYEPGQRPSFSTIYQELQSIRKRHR
Receptor tyrosine-protein kinase erbB-4 (Homo sapiens), sequence (Q15303 whole entry): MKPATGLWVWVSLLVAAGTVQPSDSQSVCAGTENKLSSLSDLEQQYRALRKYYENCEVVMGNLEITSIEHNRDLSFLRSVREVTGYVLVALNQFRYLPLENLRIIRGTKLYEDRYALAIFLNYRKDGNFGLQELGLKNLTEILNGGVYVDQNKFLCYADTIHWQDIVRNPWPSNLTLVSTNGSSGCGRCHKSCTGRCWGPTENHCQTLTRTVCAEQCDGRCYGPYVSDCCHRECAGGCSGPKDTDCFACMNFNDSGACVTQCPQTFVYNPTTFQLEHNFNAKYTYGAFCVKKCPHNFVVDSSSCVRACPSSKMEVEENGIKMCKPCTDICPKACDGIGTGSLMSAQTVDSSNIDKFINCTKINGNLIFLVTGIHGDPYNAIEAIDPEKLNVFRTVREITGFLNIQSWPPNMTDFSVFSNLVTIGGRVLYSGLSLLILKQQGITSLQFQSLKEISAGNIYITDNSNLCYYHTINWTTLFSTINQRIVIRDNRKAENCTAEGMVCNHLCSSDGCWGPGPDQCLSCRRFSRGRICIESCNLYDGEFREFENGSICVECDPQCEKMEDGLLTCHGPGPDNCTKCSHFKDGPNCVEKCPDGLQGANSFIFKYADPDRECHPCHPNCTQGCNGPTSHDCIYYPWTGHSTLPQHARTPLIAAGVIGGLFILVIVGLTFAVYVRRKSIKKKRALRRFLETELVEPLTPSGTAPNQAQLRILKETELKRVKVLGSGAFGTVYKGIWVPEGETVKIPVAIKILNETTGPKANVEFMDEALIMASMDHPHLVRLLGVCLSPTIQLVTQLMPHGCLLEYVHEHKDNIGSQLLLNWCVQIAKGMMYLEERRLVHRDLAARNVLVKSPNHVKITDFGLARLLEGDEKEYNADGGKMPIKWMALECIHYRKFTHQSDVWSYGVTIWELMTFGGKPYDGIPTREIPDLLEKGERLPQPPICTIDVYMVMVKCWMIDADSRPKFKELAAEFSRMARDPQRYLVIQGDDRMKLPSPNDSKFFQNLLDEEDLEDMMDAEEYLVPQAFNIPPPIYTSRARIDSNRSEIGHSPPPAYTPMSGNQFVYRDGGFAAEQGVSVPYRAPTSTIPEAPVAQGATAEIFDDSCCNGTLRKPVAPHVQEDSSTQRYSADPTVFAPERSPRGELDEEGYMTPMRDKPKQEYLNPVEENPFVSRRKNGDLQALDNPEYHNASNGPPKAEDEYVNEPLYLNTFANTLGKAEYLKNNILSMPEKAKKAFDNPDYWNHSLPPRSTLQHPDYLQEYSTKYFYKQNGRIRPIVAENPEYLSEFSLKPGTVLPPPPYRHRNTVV

As usually defined, the inhibition is the change of the read-out against control, counted positive when it falls. Consider `COc1cccc(-n2cnc3c(N/N=C/c4ccncc4)ncnc32)c1`, for which the inhibition was 16.2% in [1]; -8.69% in test [2]; -4.51% in [3]; -2.1% in [4]; 0.65% in test [5]; 0.94% in test [6]. Also, the inhibition was 7.49% in test [7]; -3.73% in [8]; 2.45% in [9]; 4.18% in test [10]; 4.82% in test [11]; -0.04% in [12]. Moreover, the inhibition was -1.27% in [13]; -7.19% in [14]; -2.61% in test [15]; -3.25% in [16]; 10.7% in [17]; -3.58% in [18]. Also, the inhibition is 3.63% in [19] and -4.06% in test [20].

On to `NS(=O)(=O)c1ccc(Nc2cc(-c3ccc(O)c(F)c3)n[nH]2)cc1`, for which the inhibition in test [1] was -1.29%; in test [2] it was -8.08%; in test [3], -5.11%; in test [4] it was -0.68%; in test [5], -0.49%; in test [6], -5.39%. Moreover, the inhibition in test [7] was -4.29%; in [9], -6.22%; in test [10], 5.83%; in test [11], 14.1%; in [12] it was -3.61%; in test [13], -0.97%. Also, the inhibition is -2.91% in [14]; 8.63% in test [15]; -4.17% in [16]; 9.61% in test [17]; 1.11% in test [18]; 8.58% in test [19]. For the same compound, the inhibition in test [20] worked out at 1.23%.

In the case of `O=C(Nc1ccc(Oc2ccc3[nH]c(NC(=O)c4ccccc4)nc3c2)cc1)Nc1cc(C(F)(F)F)ccc1F`, the inhibition in [1] worked out at 61.8%; in test [2], 5.05%; in test [3], 8.33%; in [4], 3.63%; in [5] it was 27.5%; in test [6], 2.77%. Moreover, the inhibition in test [7] worked out at 4.41%; in test [8], 6.9%; in [9], 9.12%; in [10], 1.59%; in test [11], 7.9%; in [12], 2.28%. For the same compound, the inhibition in test [13] stood at 2.49%; in [14], 2.35%; in test [15], 6.8%; in [16], 2.19%; in test [17], 18.8%; in test [18] it was 7.91%. Moreover, the values for the inhibition in test [19] and in test [20] were 6.31% and -0.39%, respectively.

With `Clc1ccc(CNc2nccc(-c3cnn4ncccc34)n2)cc1`, the inhibition in [1] was 9.79%; in test [2], 2.09%; in [3], 2%; in [4] it was 0.83%; in test [5], 0.64%; in [6], -2.69%. Besides, the inhibition in test [7] was found to be 2.99%; in test [8], 3.33%; in [9] it was 1.08%; in test [10] it was 3.91%; in [11], 1.93%; in test [12] it was 0.01%. For the same compound, the inhibition in test [13] was 1.6%; in test [14], 0.58%; in [15] it was -1.59%; in test [16], 0.2%; in test [17], 1.7%; in test [18] it was -0.71%. Moreover, the inhibition in test [19] is -0.67%; in test [20], 4.74%.

Take `CN(C)c1ccc2c(c1)/C(=C/Nc1ccc(S(N)(=O)=O)cc1)C(=O)N2`: the inhibition in test [1] came to 5.77%; in test [2], 4.11%; in test [3] it was 1.83%; in test [4], 2.11%; in test [5], 3.08%; in test [6], 0.32%. In addition, the inhibition in test [7] was found to be 3.44%; in [8] it was 4.88%; in [9], 7.65%; in [10], 2.36%; in test [11], 8.18%; in test [12], 0.6%. Moreover, the inhibition was 0.4% in test [13]; 3.54% in test [14]; 15.3% in test [15]; 5.56% in [16]; 31.6% in test [17]; 7.1% in test [18]. Further, the inhibition in test [19] was 29.6%; in [20], 1.99%.

For `COc1ccc2ncn(-c3cc(O[C@H](C)c4ccccc4Cl)c(C(N)=O)s3)c2c1`, the inhibition in test [1] is 12%; in [2], 0.01%; in test [3], 0.43%; in [4], -2.13%; in [5] it was -1.28%; in [6], 2.78%. For the same compound, the inhibition is 2.8% in [7]; 1.62% in [8]; 4.43% in [9]; 2.82% in test [10]; 3.7% in test [11]; 2.74% in test [12]. Besides, the inhibition in [13] was 1.59%; in [14], -0.72%; in [15], 4.65%; in test [16], -0.16%; in [17], 5.18%; in test [18], 1.57%. In addition, the inhibition in [19] was 4.59%; in test [20], -1.86%.

For `Cc1ccc(C(=O)NC2CCC2)cc1-c1ccc(C(=O)NCC2CC2)cc1`, the inhibition in test [1] stood at 2.05%; in test [2], 3.94%; in [3] it was 1.11%; in test [4], 1.02%; in test [5] it was 3.17%; in [6], 3.5%. The inhibition in test [7] turned out to be 8.52%; in test [8], 16.7%; in test [9], 17.7%; in [10] it was 4.2%; in test [11] it was 2.82%; in [12] it was 2.48%. Besides, the inhibition in test [13] stood at 1.75%; in [14] it was 5.21%; in test [15], 0.27%; in test [16], 2.36%; in test [17] it was 3.31%; in test [18], 3.29%. The inhibition was determined as 3.04% in [19] and 0.25% in test [20].
